# “And” between values parts separate entries of the source, which are not always exact repeats. Equal values may be shown once. Hit rate of the full screen: of about 16,000 compounds, about 5,700 (36%) were called active. About 24% were inconclusive and are not listed. This is one part of the list. Values without a mark were called inactive. The call rests on the fitted dose curve; in most records, active means well fitted curve in the direction sought with a large enough effect; inconclusive means small, poorly fitted or top-dose-only effect, or effect the other way; inactive means no such curve, though single readings can be large or run the other way.
# Biological target: Cytochrome P450 1A2 (Homo sapiens) (UniProt P05177)
# Sequence (P05177 whole entry, looked up): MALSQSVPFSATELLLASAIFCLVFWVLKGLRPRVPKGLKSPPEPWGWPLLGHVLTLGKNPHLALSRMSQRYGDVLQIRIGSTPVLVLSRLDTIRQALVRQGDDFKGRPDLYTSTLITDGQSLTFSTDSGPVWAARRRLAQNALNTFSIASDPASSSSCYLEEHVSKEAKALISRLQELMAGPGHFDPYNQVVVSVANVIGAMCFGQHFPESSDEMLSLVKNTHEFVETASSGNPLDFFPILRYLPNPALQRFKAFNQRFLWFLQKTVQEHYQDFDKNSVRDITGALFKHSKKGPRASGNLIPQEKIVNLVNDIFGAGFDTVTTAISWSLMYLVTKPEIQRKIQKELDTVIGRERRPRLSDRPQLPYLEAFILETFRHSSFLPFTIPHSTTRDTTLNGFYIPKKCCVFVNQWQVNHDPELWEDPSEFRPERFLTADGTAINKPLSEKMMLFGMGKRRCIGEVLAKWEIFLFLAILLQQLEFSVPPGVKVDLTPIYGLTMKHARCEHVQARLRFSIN
# Assay: Cytochrome panel assay with activity outcomes
# Settings: recombinant CYP, pro-luciferin dealkylation, luminescence, p450-cyp1a2; series mostly up to 57.1 µM
# On the % scale 0 is the no-effect control and ±100 the full control effect.
SMILES,AC50,"activity, negative = inhibition"
O=C1C=C(c2cccs2)CC(c2cccs2)C1n1cnc([N+](=O)[O-])c1 (centres undefined),3.16 µM (active),
CCCc1nnc(SCC(=O)N2C(C)CCCC2C)n1CCCOC (centres undefined),inactive,
COc1ccccc1C(=O)NN1C(=O)C2C3C=CC(O3)C2C1=O (centres undefined),inactive,
O=C(ON=C1CCN(S(=O)(=O)c2ccccc2)CC1)c1ccccc1,inactive,
C/C(=N/NC(=O)c1ccc(NC(=O)c2ccc(F)cc2)cc1)c1ccccc1,inactive,
Nc1ccc(CCNc2ncnc3c2ncn3[C@@H]2O[C@@H](CO)[C@H](O)[C@@H]2O)cc1,inactive,
CC(=O)N1CCC2(CC1)CN(c1ccccc1)C2,inactive,
Fc1ccc(C2=Nn3c(Cc4ccccc4F)nnc3SC2)cc1,0.355 µM (active),
COc1ccc(N(C(=O)Cn2nnc3ccccc32)C2(C(=O)NC3CCCC3)CCCCC2)cc1,inactive,
COc1ccc2nc(/N=C\N(C)C)sc2c1,0.631 µM (active),
O=c1c(C=Nc2ccc(Oc3ccccc3)cc2)c[nH]n1-c1cccc(Cl)n1,inactive,
Cc1ccc(S(=O)(=O)N(Cc2ccccc2)c2ccccc2C(=O)NCc2ccco2)cc1,inactive,
COc1cc([C@H]2c3cc4c(cc3[C@@H](O)[C@@H]3COC(=O)[C@H]23)OCO4)cc(OC)c1OC,,-19.8% [at 25.6 µM]
CS(=O)(=O)N1CCC2(CCN(Cc3ccncc3)CC2)CC1,inactive,
c1ccc(C2=NN[C@@H]3c4ccccc4-c4ccccc4N3C2)cc1,0.2 µM (active),
Cn1c(=O)c2c(n(Cc3ccccc3)c1=O)NC(=O)C2CC(=O)NCc1cccc(Cl)c1 (centres undefined),inactive,
CCCCCCCCCCn1c2c(c(=N)c3c1CCC3)CCC2,14.1 µM (active),
CCCCCCCCCCCCCCC[C@H](O)[C@H](N)CO,inactive,
CN(NC(=O)NN)c1ncc(C(F)(F)F)cc1Cl,14.1 µM (active),
O=C(NNC(=O)c1ccccc1O)c1ccc(Cl)cc1,inactive,
COc1ccc(NC(=O)N2CC3(CCN(S(=O)(=O)c4ccccc4)CC3)C2)cc1,inactive,
COc1ccc(C(=O)CCN(C)C)c2ccccc12,1.58 µM (active),
Cc1cc(C)c(-c2cc([C@H](C)O/N=C3/[C@H]4OC4[C@@H](O)[C@H]4[C@H]3CCn3c(=O)n(-c5ccccc5)c(=O)n34)on2)c(C)c1 (some centres undefined),,-8.09% [at 11.4 µM]
Cc1noc(C)c1-c1nc(Nc2ccccc2)c2ccccc2n1,0.251 µM (active),
CCCC(=O)Nc1nnc(Cc2ccccc2)s1,12.6 µM (active),

SMILES,AC50,"activity, negative = inhibition"
COc1ccc(CNc2ncncc2-c2ccccc2CN(C)C)c(OC)c1,15.8 µM (active),
O=C(Cc1ccccc1)N/N=C/c1ccccc1OCc1ccc(Cl)cc1,2.24 µM (active),
CCN(CC)S(=O)(=O)c1cc(C(=O)OC)ccc1Cl,22.4 µM (active),
FC(F)(F)c1ccc(/C=N/N2CCN(Cc3cccc4ccccc34)CC2)cc1,inactive,
CCOc1ccccc1Oc1coc2cc(OC)ccc2c1=O,5.01 µM (active),
Cc1cc(C=O)c(C)n1-c1ccc(NC2CCCC2)c([N+](=O)[O-])c1,0.447 µM (active),
CN(C)S(=O)(=O)Nc1ccccn1,,-5.82% [at 11.4 µM]
CCn1cc(C(=O)O)c(=O)c2cnc(N3CCNCC3)nc21,,-8.44% [at 25.6 µM]
O=c1c(-c2cccs2)nc2cnc(N3CCNCC3)nc2n1C1CC1,2 µM (active),
CCC(=O)NC(Nc1sc2c(c1C(=O)OC)CCCC2)(C(F)(F)F)C(F)(F)F,inactive,
COCCn1c(=O)c(-c2ccccc2)nc2cnc(Oc3cccc(Cl)c3)nc21,1 µM (active),
COc1ccccc1CN1CCCC2(CCN(C(=O)c3cnccn3)CC2)C1,inactive,
Cc1ccc(N=Nc2c(O)c3ccccc3[nH]c2=O)c(S(=O)(=O)N(C)C)c1,,-14.6% [at 2.29 µM]
CCCNc1c(F)c(F)c2c(C)c3ccccc3nc2c1F,0.708 µM (active),
CCOC(=O)CSC1=NC(=O)/C(=C\c2ccc(OC(C)=O)cc2)S1,25.1 µM (active),
COc1ncc2ncc(=O)n(Cc3cccs3)c2n1,10 µM (active),
C[C@H]1NC(=O)NC1=O,inactive,
C[N+](C)(C)CCOC(N)=O,inactive,
COc1nc(Oc2ccc(/C=N/O)cc2)nc(N(C)C)n1,0.447 µM (active),
CCOc1ccc(CCNC(=O)C2CCN(S(=O)(=O)CC)CC2)cc1OCC,inactive,
COc1ccccc1CNc1ncnc2ccc(-c3ccccc3OC)cc12,1 µM (active),
N[C@@H]1CONC1=O,inactive,
Cc1ccc(-n2c(=O)c3sccc3n(CC(=O)NCc3ccco3)c2=O)cc1F,inactive,
O=C(c1ccc(COc2ccc(F)cc2)o1)n1cccn1,10 µM (active),
Cc1ccc(C(=O)NCc2ccc(N3CCN(C(=O)OC(C)(C)C)CC3)cc2)cc1,inactive,

SMILES,AC50,"activity, negative = inhibition"
COc1ccc(/C=C(\C#N)C(N)=O)cc1OC,3.16 µM (active),
N#Cc1cccc(-c2ccc3ncnc(NCc4cccs4)c3c2)c1,0.1 µM (active),
Cc1nc2c(ccc3nc(NC(=O)c4ccc5c(c4)OCCO5)sc32)s1,3.16 µM (active),
O=C(Cn1cccc1)NC1CCCCCC1,inactive,
N#CCCn1c(=O)c(-c2ccccc2)nc2cnc(Oc3cccc(Cl)c3)nc21,2.51 µM (active),
CCOC(=O)c1nnn(-c2nonc2N)c1-c1ccccc1,0.891 µM (active),
COc1ccc(CCN2C(=NC(=O)CCC(=O)O)SC3CS(=O)(=O)CC32)cc1 (centres undefined),inactive,
CCc1cc2c(nc1CC)CCN(CC/C(C)=N/O[C@@H](C)c1cn([C@@H]3COC[C@@H]3O)nn1)C2,,-1.13% [at 11.4 µM]
O=S(=O)(c1ccccc1)N1CCC2(CCN(c3ncccn3)CC2)CC1,inactive,
CC1=Nc2ccccc2/C1=C\c1nc(-c2ccc(C(F)(F)F)cc2)oc1O,0.891 µM (active),
C[C@@H](N=C(N)N)C(=O)O,,-4.5% [at 11.4 µM]
COc1cccc(Cn2c(=O)c(CCc3ccccc3)nc3cnc(N(C)C)nc32)c1,15.8 µM (active),
c1ccc2c(-c3c[nH]c4ccccc34)c3ccccc3nc2c1,3.16 µM (active),
NC(=O)Cn1c(=O)n(Cc2ccco2)c(=O)c2c3c(sc21)CCCCC3,4.47 µM (active),
O=C(NNC(=O)c1ccccc1)C(=O)N1CCCCC1,inactive,
O=C(c1cnc(-c2ccccc2)s1)c1ccc(Cl)cc1Cl,1.12 µM (active),
Cc1ccc(NC(=O)/C(=C/c2cccc([N+](=O)[O-])c2)NC(=O)C2CCCCC2)c(C)c1,inactive,
O=C(N/N=C/c1ccc(Br)s1)c1ccccc1[N+](=O)[O-],14.1 µM (active),
Cc1cccc(C)c1NC(=O)CSc1nc(C)c(CC(=O)c2ccc(Br)cc2)c(C)c1C#N,inactive,
CC(=O)/C=C/c1ccc2ccccc2n1,2.51 µM (active),
CCOC(=O)N1CCN(S(=O)(=O)Cc2ccccc2)CC1,inactive,
CN(c1ccc(C(=O)NCc2ccccn2)cc1)S(C)(=O)=O,inactive,
CCN(CC)c1cc(C)c2cc(NC(=O)CNC(C)=O)ccc2n1,inactive,
N[C@@H](Cc1c[nH]c2ccccc12)C(=O)O,inactive,
CC(C)=CCC/C(C)=C/CO/N=C1/C[C@@H](O)[C@@H](O)[C@@H]2[C@@H]3C(=O)N(Cc4ccc5c(c4)OCO5)C(=O)[C@H]3CC[C@@H]12,,-3.81% [at 11.4 µM]

SMILES,AC50,"activity, negative = inhibition"
CN(C)CCNCCN,,-0.129% [at 11.4 µM]
Cn1c(=O)c2[nH]cnc2n(C)c1=O,inactive,
Cc1ccc(C(=O)NC2CCCCCC2)cc1N1CCCC1=O,inactive,
CCn1c(C)nc2cc(S(=O)(=O)C(F)F)ccc21,5.01 µM (active),
Cc1oc(-c2cccc(Cl)c2)[n+]([O-])c1C,4.47 µM (active),
Cc1ccc(C(=O)Nc2ccc(C(=O)/C=C/c3cccs3)cc2)cc1,inactive,
COc1cccc2cc(C(=O)CC3(O)C(=O)N(Cc4ccccc4)c4ccccc43)c(=O)oc12 (centres undefined),15.8 µM (active),
COC(=O)CN1C(=O)S/C(=C/c2ccc(N3CCCCC3)o2)C1=O,0.891 µM (active),
CCOC(=O)CCCc1c[nH]c2ccccc12,2.51 µM (active),
COc1ccc(CNc2ccnc(-c3cccnc3)n2)c(OC)c1,0.316 µM (active),
Cc1ccc(NC(=O)CCC(=O)c2ccc(F)cc2)cc1Cl,6.31 µM (active),
COc1cccc(/C(O)=C2/C(=O)C(=O)N(c3ccccn3)C2c2ccc(OC)c(OC)c2)c1 (centres undefined),inactive,
NCCNC(=O)c1ccc(Cl)cc1,12.6 µM (active) and 10 µM (active),
COc1ccc2nc(SCC(=O)c3ccco3)[nH]c2c1,7.08 µM (active),
O=C(CNC(=O)c1ccc([N+](=O)[O-])cc1)c1ccccc1,inactive,
O=C(O)[C@H]1CC=CC[C@@H]1C(=O)Nc1cccc(O)c1,,-18.8% [at 11.4 µM]
CC1CCN(C(=O)CSc2nc3cccnc3n2C)CC1,20 µM (active),
Cc1ccc(N(Cc2ccccc2)Cc2ccccc2)cc1,,-24.2% [at 2.29 µM]
Cc1ccc2nc(NC(=O)CSc3nc4c(c(=O)n3C)SC(C)C4)sc2c1 (centres undefined),5.01 µM (active),
COc1ccc(C2/C(=C(/O)c3ccccc3)C(=O)C(=O)N2CC(C)O)c(OC)c1 (centres undefined),inactive,
CSc1nc(C)c(CCOC(=O)c2cccc(C)c2)c(=O)[nH]1,inactive,
Oc1c(CN2CCOCC2)cc(-c2ccccc2)cc1CN1CCOCC1,inactive,
FC(F)(F)c1ccccc1-c1nc(Nc2ccncc2)c2ccccc2n1,10 µM (active),
O=C1OCCC1Sc1nnc(-c2ccc(O)cc2)o1 (centres undefined),2.24 µM (active),
